# Data reported in PubChem BioAssay AID624134 (Broad Institute, 2012).
# Among all 1,600 compounds or so, about 1,100 (69%) were called active. So high a share suggests a set chosen from earlier hits. Only a sample is shown. Where a call stands in place of a potency, no number is given. Potency and affinity values are given separately. Results filed as inconclusive are left out.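 How the source made its calls: active means signal drop with fitted half-maximal concentration no higher than twice the top valid tested concentration; inconclusive means flat curve with 30 to 70% signal loss, or poor fit; inactive means the rest, including signal rises and flat curves within 30%.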
# Experiment: loss of viability in HepG2 cells – cell-based, CellTiter-Glo, cherry-picked, cytotoxicity control for Shn3 inhibitor project, dose response (AID 624134)
# Settings: CellTiter-Glo ATP luminescence, 48 h; series mostly up to 35 µM
row,Compound,outcome
1,O=C(Cn1cc(C(=O)c2ccco2)c2ccccc21)Nc1ccccc1F,inactive
2,CCC(=O)c1cn(CC(=O)Nc2ccccc2Cl)c2ccccc12,inactive
3,NS(=O)(=O)c1ccc(CNC(=S)NC(=O)c2ccco2)cc1,inactive
4,Cc1ccc(-c2nnc(N3CCC(C)CC3)c3ccccc23)cc1C,inactive
5,C[C@@H]1CN([C@H](C)CO)C(=O)c2cc(Br)cnc2O[C@H]1CN(C)C(=O)Cc1ccncc1,inactive
6,Cc1cc(C(=O)COC(=O)c2ccccc2Br)c(C)n1CC1CCCO1 (centres undefined),inactive
7,CCOC(=O)C1CCN(C(=O)c2sc3nc(C)nc(N4CCC(C)CC4)c3c2C)CC1,inactive
8,CN(C(=O)CSc1nc(-c2cccs2)nc2ccccc12)C1CCS(=O)(=O)C1 (centres undefined),inactive
9,CC(C)=CCC/C(C)=C/CNC(=O)C[C@H]1C[C@H](C(=O)N(C(C)C)C(C)C)[C@@]2(C)c3[nH]c4cc(CCC(=O)N(C)C)ccc4c3CCN2C1=O,inactive
10,O=[N+]([O-])c1cc(S(=O)(=O)C(F)(F)F)ccc1Sc1nc2ccccc2s1,inactive
11,CS(=O)(=O)c1ccc(Sc2nc3ccccc3s2)c([N+](=O)[O-])c1,inactive
12,N#C/C(=C(\O)Cc1ccccc1)c1nc2ccccc2[nH]1,inactive
13,C=CCOC(=O)C1=C(C)N=C2SCCC(=O)N2C1c1cccs1 (centres undefined),inactive
14,CC(=O)O[C@H]1CC[C@@]2(C)C(=CC[C@H]3[C@@H]4CC[C@H](C(C)=O)[C@@]4(C)CC[C@@H]32)C1,inactive
15,C=CCNc1nc(N2CCOCC2)c(C#N)c2c1CN(C)CC2,inactive
16,CC(=O)N1CCOc2cc(S(=O)(=O)NCc3ccc(F)cc3)c(C)cc21,inactive
17,C[C@@H]1CN([C@H](C)CO)C(=O)CCCn2nncc2CO[C@H]1CN(C)S(=O)(=O)c1ccc2c(c1)OCCCO2,inactive
18,CCn1nnc2cc(C(=O)Nc3cc(Cl)ccc3C)ccc21,inactive
19,O=C(Sc1cccc2cccnc12)c1ccccc1Br,inactive
20,CN(c1ccccc1)S(=O)(=O)c1cccc(NC(=O)CSc2nncs2)c1,inactive
21,CCOc1ccc2nc(SC3CC(=O)N(c4ccc(C)cc4)C3=O)sc2c1 (centres undefined),inactive
22,CC(C)CCNC(=O)c1cc2c(=O)[nH]c3ccccc3c2s1,inactive
23,Cc1ccc(OC(=O)CCC(=O)Oc2ccc(C)cc2C)c(C)c1,inactive
24,CCCC(c1nnnn1Cc1ccc(OC)cc1)N1CCN(c2ccccc2)CC1 (centres undefined),inactive
25,CCOC(=O)C1CCN(C(=O)c2ccc(OCC(=O)Nc3cccc(C(F)(F)F)c3)c(OC)c2)CC1,inactive

row,Compound,outcome
1,Cc1ccccc1N/C(=N/S(=O)(=O)c1ccccc1)c1ccc(F)cc1,inactive
2,CCOC(=O)C1CCCN(S(=O)(=O)c2ccc(S(=O)(=O)N(CC)CC)cc2)C1 (centres undefined),inactive
3,Cc1ccc(CNC(=O)CSc2c3c(nc4ccc(Cl)cc24)CCCC3)o1,inactive
4,CCOc1cc(/C=C2\C(=O)ON=C2C)ccc1OCc1ccccc1,inactive
5,CC1=NOC(=O)/C1=C\c1ccc(-c2cc(Cl)ccc2Cl)o1,inactive
6,O=C(CSc1nc2c(c(=O)n1-c1ccc(Br)cc1)SCC2)NCc1ccco1,inactive
7,Cc1cc(-n2c(C)cc(C(=O)CSc3nncn3C)c2C)no1,inactive
8,CCCC(=O)NC(=S)Nc1ccc(N2CCN(C(=O)c3cccs3)CC2)cc1,inactive
9,O=C(NCCc1ccccc1)c1ccc2c(c1)OCCO2,inactive
10,CCOC(=O)c1c(NC(=O)c2nn(CC)cc2Br)sc(C)c1C,inactive
11,CCOC(=O)c1sc(NC(=O)CCCn2nc([N+](=O)[O-])c(Cl)c2C)c(C(=O)OCC)c1C,inactive
12,COc1ccccc1N1CCN(c2ncc(C(=O)N3CCN(c4cccc(Cl)c4)CC3)c3ccccc23)CC1,inactive
13,O=C(Nc1cccc(S(=O)(=O)NC2=NCCC2)c1)C1CC(=O)N(c2ccc3c(c2)OCCO3)C1 (centres undefined),inactive
14,C=C1C(=O)[C@@]23[C@H](O)C[C@@H]4C(C)(C)CC[C@H](O)[C@]4(C)[C@@H]2C[C@H](O)[C@@H]1[C@H]3O,inactive
15,CCc1c(O)nc(SCC(=O)Nc2ccccc2)n(-c2ccccc2)c1=O,inactive
16,O=C(CSc1nc2[nH]ncc2c(=O)[nH]1)Nc1ccccc1C(F)(F)F,inactive
17,O=C(NCCNC(=O)Oc1cccc2ccccc12)Oc1cccc2ccccc12,inactive
18,COc1cc2ncnc(N[C@H](C)c3ccccc3)c2cc1OC,inactive
19,Cc1cc(C)n(-c2cc(-n3nc(C)cc3C)ncn2)n1,inactive
20,COc1ccc(C(=O)OCC(=O)Nc2ncc([N+](=O)[O-])s2)cc1OC,inactive
21,CCn1c(C)cc(C(=O)COC(=O)c2ccccc2[N+](=O)[O-])c1C,inactive
22,CS(=O)(=O)c1ccc(C(=O)OCC(=O)N2CCOCC2)cc1[N+](=O)[O-],inactive
23,C=C1C(=O)C23C(O)C1CCC2C12COC3(O)C(O)C1C(C)(C)CCC2O (centres undefined),inactive
24,CCO[C@@H]1OC(C(=O)NC2CC2)=C[C@H](c2coc3ccccc3c2=O)[C@H]1CCCO,inactive
